KCNQ2 pot: potentiators of rat KCNQ2 potassium channel; Potassium voltage-gated channel subfamily KQT member 2 (Rattus norvegicus), O88943; CHO-K1 KCNQ2, FluxOR thallium flux fluorescence; hits give high values; B-score at 10 µM; 310,000 tested, 0.54% active; AID 2239, 2010;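 active means fluorescence ratio B-score at least 3 SD of library B-scores, with initial fluorescence B-score within 3 of them, cut at about 5.3 in these data; same plate scores as AID 2156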;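 further: B-score of peak minus minimum over baseline fluorescence ratio after K+ and Tl+ stimulus; positive B-score means potentiation of KCNQ2 with more thallium influx and brighter signal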
KCNQ2 block: rat KCNQ2 potassium channel inhibitors, primary screen, cell-based, CHO-K1, FluxOR thallium flux, B-score; Potassium voltage-gated channel subfamily KQT member 2 (Rattus norvegicus), O88943; 20 min; hits give low values; B-score at 10 µM; 310,000 tested, 1.1% active; AID 2156, 2009;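 active means fluorescence ratio B-score at most minus 3 library SDs, with starting brightness B-score within 2 library SDs, cut at about -5.5 in these data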
Large screens that a line does not name were inactive. The list is not random: actives were taken first. Their share in the collection is about 1.6%.

Cc1cc2ncn(-c3ncnc4sc5c(c34)CCC(C)C5)c2cc1C (stereo unspecified)	KCNQ2 block -5.88
Cc1cccc(NC(=O)c2cc(-c3ccc(C)s3)nc3ccccc23)n1	KCNQ2 block -7.5
COc1cc(NC(=O)NCc2ccncc2)cc(OC)c1OC	none
CC(C)(Oc1ccc(Cl)cc1)C(=O)NCc1ccc(S(N)(=O)=O)cc1	none
O=C(Nc1ccc(F)cc1)c1oc2ccccc2c1NC(=O)C1CC1	none (no result: KCNQ2 pot)
Cc1ccc(SC[C@H](Cc2ccccc2)N2CCN(CC(C)C)CCC2=O)cc1	none (no result: KCNQ2 pot)
O=C(Nc1ccc(NC(=O)C2CCCCC2)nc1)c1cccc(F)c1	none (no result: KCNQ2 pot)
CC(C)(C)c1ccc(C(=O)NCCOc2ccccc2)cc1	none (no result: KCNQ2 pot)
Cn1cc(C(=O)c2ccccc2)cc1-c1nc2ccccc2n1C	none (no result: KCNQ2 pot)
CCOc1ccc(CCNC(=O)COC(=O)c2ccc(OC(C)C)cc2)cc1OCC	none (no result: KCNQ2 pot)
Cc1cccc(NC(=O)[C@H](Cc2c[nH]c3ccccc23)NC(=O)[C@@H]2Cc3ccccc3CN2)c1	KCNQ2 block -6.45
C=CCSc1nc2ccccc2c(=O)n1C1CCOC(C)(C)C1 (stereo unspecified)	KCNQ2 block -6
CCc1ccc(-c2cn(-c3nc(C)cc(C)n3)c(=N)o2)cc1	KCNQ2 block -6.4
CC(C)Cn1c(=O)c(C(=O)Nc2ccccc2S(N)(=O)=O)c(O)c2ccccc21	none (no result: KCNQ2 pot)
CCCc1cc(=O)oc2cc(C)cc(OCC(=O)NCCCN3CCCC3=O)c12	none
COc1ccc(NC(=O)CCC(=O)Nc2ccc3nc(N4CCOCC4)cc(C)c3c2)c(OC)c1	none
O=C(OCCCOC(=O)c1ccccc1O)c1ccccc1O	none
Cc1ccc(N(CC(=O)Nc2ccccc2-c2ccccc2)S(=O)(=O)c2ccccc2)c(C)c1	KCNQ2 block -7.7
O=C(CC(c1ccccc1)c1ccco1)Nc1nccs1 (stereo unspecified)	none (no result: KCNQ2 pot)
CC1CCN(C(=O)Cn2nnc(-c3ccc(C(C)C)cc3)n2)CC1	none
CCc1ccc(-c2cn3c(n2)SCC3)cc1	none (no result: KCNQ2 pot)
COCCCN(C(=O)c1ccccc1)c1nc(-c2ccc(OC)cc2)cs1	KCNQ2 block -5.94
Cc1cc(C)cc(NC(=O)CCc2c(C)nn(-c3ccc(N4CCOCC4)nn3)c2C)c1	none
Cc1[nH]c2ccccc2c1C(=O)C(C)OC(=O)c1ccccc1NCCO (stereo unspecified)	none (no result: KCNQ2 pot)
O=C(NCc1ccccc1Cl)c1nnc(CS(=O)(=O)c2ccccc2)o1	none (no result: KCNQ2 pot)
COc1cccc(NC(=O)Nc2cccs2)c1	none
Cc1cc(C)c2nc(N(CCN(C)C)C(=O)c3ccc4ccccc4c3)sc2c1	KCNQ2 block -6.02
NC(=NCCc1ccccc1)NS(=O)(=O)c1ccccc1F	none
N#Cc1ccc(NC(=O)N2CCC(c3nc4c(nnn4Cc4cccc(Cl)c4)c(=O)[nH]3)CC2)cc1	KCNQ2 block -7.5
O=C(c1ccc(CS(=O)c2cccc(Cl)c2)o1)N1CCN(c2ccccn2)CC1 (stereo unspecified)	none
COc1ccc(NC(=O)COC(=O)C2CCN(S(=O)(=O)c3ccccc3)CC2)cc1Cl	none
FC(F)(F)c1cccc(CN2CCC(c3cc(-c4cccs4)n[nH]3)CC2)c1	none (no result: KCNQ2 pot)
O=C(Nc1cccc(C(F)(F)F)c1)c1cccnc1N1CCN(CCO)CC1	none (no result: KCNQ2 pot)
Cc1cc(C)cc(C(=O)O/N=C(\N)c2ccc(Br)cc2)c1	KCNQ2 block -6.82
COc1cc(C)ccc1OCCOCCN(C)Cc1ccccc1	none
CCc1noc(C)c1C(=O)N1CCCSC1=Nc1ccccc1C(C)C	KCNQ2 block -5.7
C/C(CC(=O)NCc1ccco1)=N\NC(=O)c1ccc([N+](=O)[O-])cc1Cl	none (no result: KCNQ2 pot)
CC(=O)N1c2ccc(S(=O)(=O)N(C)CC(=O)Nc3ccccc3C)cc2CC1C (stereo unspecified)	none
COc1cc(C(=O)N(C)CCOc2ccccc2)ccc1OCC(=O)Nc1cccc(C(F)(F)F)c1	KCNQ2 block -6.66
O=C1C(Cl)=C(NS(=O)(=O)c2ccc([N+](=O)[O-])cc2)C(=O)c2ccccc21	KCNQ2 block -5.96
CCN(CC(=O)Nc1cc(S(=O)(=O)N2CCCCC2)ccc1Cl)Cc1ccccc1	KCNQ2 block -7.8
O=C(Cc1nnc(NC(=O)Nc2ccc(F)cc2)s1)NCc1ccccc1	none (no result: KCNQ2 pot)
CCn1cc(S(=O)(=O)NCCc2ccc(OC)c(OC)c2)cn1	none (no result: KCNQ2 pot)
O=C(COc1ccccc1)NCCSCc1ccccc1Cl	none (no result: KCNQ2 pot)
Cc1ccc(-c2c(C#N)c(N)nc3c2CCCCC3)o1	none
Cc1nc(N2CCN(C(=O)c3ccco3)CC2)c2c3c(sc2n1)CCC3	none
